CCHFV vOTU inh: CCHFV vOTU protease inhibitors, primary screen, biochemical, Pep-AMC substrate, fluorescence | Crimean-Congo hemorrhagic fever virus L polyprotein viral ovarian tumor (vOTU) protease … | inhibition, % at 11.5 µM | hit rate 0.55% among 370,000 | AID 651958, 2012; in the data active = inhibition above about 30%; note: 0% = vehicle wells with enzyme and 100% = no enzyme wells
Y pestis TopoI: Yersinia pestis topoisomerase I inhibitors, primary screen, biochemical, cleavage product accumulation, plate reader, single point; DNA topoisomerase I (Yersinia pestis CO92); Y. pestis Topo-I cleavage product accumulation; activity, % at 10 µM; hit rate 0.064% among 360,000; in the data active = activity above about 50%, passing the limit was not always enough
PrPC TRFRET: inhibitors of human cell surface prion protein PrPC, primary screen, cell-based, TR-FRET | Major prion protein (Homo sapiens), P04156 | TR-FRET read-out | inhibition, % at 13.8 µM | hit rate 0.43% among 370,000 | AID 720596, 2013; in the data active = inhibition above about 24%; note: 0% = median of the test wells and 100% = reference compound wells
VHR inh abs: VHR1 phosphatase inhibitors, primary screen, biochemical, absorbance, uHTS; recombinant VHR phosphatase, pNPP absorbance; inhibition, % at 13.3 µM; hit rate 0.52% among 290,000; AID 1654, 2009; in the data active = inhibition above about 50%
Target sequence (P51452 whole entry, looked up): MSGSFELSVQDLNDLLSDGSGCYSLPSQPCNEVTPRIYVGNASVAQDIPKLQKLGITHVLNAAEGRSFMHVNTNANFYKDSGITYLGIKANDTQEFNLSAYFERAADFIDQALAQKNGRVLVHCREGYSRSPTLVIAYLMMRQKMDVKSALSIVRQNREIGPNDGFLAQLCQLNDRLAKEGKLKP
MazEF act: activators of E. coli MazEF toxin-antitoxin RNase, primary screen, biochemical, fluorescence, uHTS; Endoribonuclease toxin MazF (Escherichia coli (strain K12)), P0AE70; FAM/BHQ RNA-DNA oligo cleavage fluorescence, 5 h; activation, % at 20 µM; hit rate 0.32% among 350,000; AID 504720, 2011; in the data active = activation above about 50%
Target sequence (P0AE70 whole entry, looked up): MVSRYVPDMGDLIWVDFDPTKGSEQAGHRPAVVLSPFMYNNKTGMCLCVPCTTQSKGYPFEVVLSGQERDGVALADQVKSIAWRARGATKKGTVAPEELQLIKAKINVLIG
BH1578 lux ind: inducers of Vibrio cholerae quorum light production without autoinducers, primary screen, BH1578 luxS cqsA deficient, single point. V. cholerae BH1578 lux reporter, luminescence, 6 h. activation, % at 18.7 µM. hit rate 0.16% among 350,000. AID 588436, 2011; in the data active = activation mostly above about 9.7%, no sharp cut-off
* hit, by the source's call; i = inactive; nt = no result shown; + = active, no number. Most compounds without a hit are left out; they make up all but 1.8% or so of the library.

SMILES	CCHFV vOTU inh	Y pestis TopoI	PrPC TRFRET	VHR inh abs	MazEF act	BH1578 lux ind
COc1ccc(C=C2SC(=S)N(CCCC(=O)Nc3ccc(C(=O)O)c(O)c3)C2=O)cc1OC	22	12	-44	nt	nt	1
CC(=O)c1c(C)oc2c1cc(NS(=O)(=O)c1ccc(C(=O)O)cc1)c1ccccc12	10	3	-1	20	79*	0
COC(=O)[C@@]12CCCCC3=C1N(CCC3)C(=O)[C@H]2CC(=O)NCCCN1CCCC1=O	-7	nt	-6	nt	nt	nt
CCC(C)(C)NC(=O)C(c1ccc(O)cc1)N(CCOC)C(=O)CCC(=O)Nc1nccs1 (centres undefined)	-3	-3	7	21	235*	-4
CCCCC(CC)C(=O)Nc1ccc(Nc2ccccc2)cc1 (centres undefined)	17	-9	-2	-7	-4	0
COC(=O)c1ccccc1NC(=O)CCCOc1cc(=O)n(C)c2ccccc12	21	21	-1	nt	nt	i
C=CCN1C(=O)[C@H](CC(=O)N2CCN(C(=O)C3CC3)CC2)[C@@]2(C(=O)OCC)CCCC=C12	-3	nt	3	nt	nt	nt
O=C(N/N=C/C=C\c1ccccc1[N+](=O)[O-])c1cc(-c2ccc3ccccc3c2)n[nH]1	-4	9	0	52*	6	0
CC1CCN(S(=O)(=O)c2ccc(NC(=O)C3CCCCC3C(=O)O)cc2)CC1 (centres undefined)	nt	-14	nt	nt	2	-3
C=C1[C@H](C)CN(S(=O)C(C)(C)C)[C@H]1CCO (some centres undefined)	-10	nt	-2	nt	nt	nt
S=C(NCc1ccccn1)Nc1cccc(Cl)c1	-5	-4	-2	1	-8	nt
Cn1cccc1/C=N/NC(=O)Cc1ccccc1	-10	2	-1	6	8	i
COP(=O)(OC)c1nc(-c2ccccc2)oc1NCc1ccccc1	-21	21	7	12	-4	-4
CN1C(=O)c2cc(NC(=O)Nc3ccccc3)ccc2OC[C@H]2O[C@@H](CC(=O)NCC(F)(F)F)CC[C@@H]21	4	nt	-5	nt	nt	nt
O=[N+]([O-])c1ccc(N2CCN(C(=S)Nc3cccc(F)c3)CC2)cc1	22	-8	-7	50*	4	i
Cc1c(C(=O)OCC(=O)N(CC(C)C)c2c(N)n(Cc3ccccc3)c(=O)[nH]c2=O)oc2ccccc12	2	82*	-3	nt	-14	i
CCC(=O)N1c2ccc(S(=O)(=O)N3CCOCC3)cc2CC1C (centres undefined)	13	-2	-1	-10	-2	-4
N#C/C(C(=O)Oc1ccccc1)=C1\C=Cc2ccccc2N1	11	8	-2	7	50*	i
COc1cc(/C=N/N2CCCCC2)cc([N+](=O)[O-])c1O	15	5	-2	60*	-3	i
CCN(CC)c1ccc2cc(C(=O)Nc3ccccn3)c(=O)oc2c1	-13	-2	-3	-13	+	i
Cc1ccccc1CNC(=S)OC1CCC12CCC(c1ccccc1)CC2 (centres undefined)	4	nt	-2	nt	nt	nt
On1ccccc1=S	15	-1	42*	nt	4	-1
O=C(CCCc1nc2ccccc2s1)Nc1ccccc1	-5	17	6	13	-1	0
COc1cccc(Cn2c(=O)oc3ccccc32)c1	0	-1	3	53*	1	i
COc1ccc(C(=O)Nc2ccc(OCC(=O)N3CCOCC3)cc2)c(OC)c1OC	7	0	0	57*	10	0
SMILES	CCHFV vOTU inh	Y pestis TopoI	PrPC TRFRET	VHR inh abs	MazEF act	BH1578 lux ind
O=C(OCc1ccccc1)[C@H](Cc1ccccc1)NC(=O)[C@@H]1CC=C[C@@H]2CCN(CCc3ccccc3)C(=O)[C@@H]21	nt	nt	1	nt	nt	nt
Cc1ccc2nc(SCC(=O)Nc3ccc(C)c(Cl)c3)nc(=O)n2c1	-9	4	6	nt	74*	2
CCCN(CCC)CCCNC(=O)c1ccc(CS(=O)(=O)c2c(Cl)cccc2Cl)o1	-8	-4	-5	55*	-7	0
CCOc1cc(/C=C2/C(=N)N3OC(C)=CC3=NC2=O)ccc1OCCOc1ccccc1	-7	7	-6	16	149*	-17
COc1cc(CN2CCCCCC2)cc(Br)c1O	4	-8	-5	55*	3	0
CCOC(=O)N1CCC(NC(=O)c2cc(COc3ccccc3SC)on2)CC1	2	16	6	53*	6	i
O=Nc1c(O)n(Cc2cccc(Cl)c2)c2ccccc12	9	23	-11	34	2	30*
CCOc1cc2[nH]c(=S)n(C3CC3)c(=O)c2cc1OCC	15	3	-7	2	3	1
CC(COc1ccccc1)N1CCC(CO)(Cc2ccccc2)CC1 (centres undefined)	6	3	-4	58*	2	0
Cc1ccccc1-c1ccc(/C=C2/SC(N3CCOCC3)=NC2=O)o1	-3	14	-7	-2	151*	i
COc1ccc(NC2=C(NC(C)=O)C(=O)c3ccccc3C2=O)cc1	4	-1	-67	-8	4	i
OCCC1CN(Cc2cccn2-c2ccccn2)CCN1Cc1ccccc1 (centres undefined)	-2	2	-5	0	598*	-1
Cc1cc(C)c(NC(=O)Cn2ncc3ccccc32)c(C)c1	9	6	6	57*	2	i
COc1cc(CNC(C)c2ccccc2)cc(Br)c1OCc1ccccc1 (centres undefined)	8	20	9	13	1	i
COc1cc(/C=N\Nc2nc3ccccc3[nH]2)cc(OC)c1OC	15	-4	-3	17	5	0
CN(C)c1ccc(/C=N/N(CCC#N)C2=NS(=O)(=O)c3ccccc32)cc1	-14	9	5	10	140*	1
CN(C)c1ccc(NC(=O)NC2CCCCN(Cc3cccc(Cl)c3)C2=O)cc1 (centres undefined)	3	nt	6	nt	nt	nt
COc1ccccc1CNC(=O)N1CCC(c2nc3ccc(Cl)cc3[nH]2)CC1	-3	nt	-3	nt	nt	nt
COc1ccc(-c2nnc3ccc(SCC(=O)Nc4nccs4)nn23)cc1OC	4	-8	-6	-5	1	0
CCOC(=O)c1cc2c(=O)n3ccccc3nc2n(Cc2ccc(Cl)cc2)c1=N	-12	2	-10	nt	+	0
COc1ccc(-n2c(COc3cccc4cccnc34)nnc2SCC(=O)O)cc1	-2	2	3	31	-3	0

High-throughput results: PubChem, several laboratories
